Records with an inconclusive call do not appear. Activity calls are given as the source filed them.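 Rule for the calls, unless noted: active = viability at or under a set limit in both replicates, limit being median viability minus 3 SD (cut at about 48% in these data, passing the limit was not always enough); inconclusive = at or under the limit in just one replicate; inactive = at or above the limit in both replicates.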
Legend:
[1] = reducers of endogenous Her2 protein level, primary screen, SKBR3 breast tumor cells, AlphaScreen, ATP viability (AID 461;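 active = Her2 level under about 52% in both replicate screens, with viability over 70% of control, limit read from the data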;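 for Her2 level: lower value means less Her2 protein in the cells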;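 for viability: percent of carrier control wells set as 100% viability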); conditions: 18-24 h, measured here: SKBR3 viability, ATP luminescence, at 10 µM
[2] = molecular target: Receptor tyrosine-protein kinase erbB-2 (Homo sapiens) (UniProt P04626); test: as above; conditions: 18-24 h, at 10 µM, stronger effect = lower value
Receptor tyrosine-protein kinase erbB-2 (Homo sapiens), sequence (P04626 whole entry, looked up): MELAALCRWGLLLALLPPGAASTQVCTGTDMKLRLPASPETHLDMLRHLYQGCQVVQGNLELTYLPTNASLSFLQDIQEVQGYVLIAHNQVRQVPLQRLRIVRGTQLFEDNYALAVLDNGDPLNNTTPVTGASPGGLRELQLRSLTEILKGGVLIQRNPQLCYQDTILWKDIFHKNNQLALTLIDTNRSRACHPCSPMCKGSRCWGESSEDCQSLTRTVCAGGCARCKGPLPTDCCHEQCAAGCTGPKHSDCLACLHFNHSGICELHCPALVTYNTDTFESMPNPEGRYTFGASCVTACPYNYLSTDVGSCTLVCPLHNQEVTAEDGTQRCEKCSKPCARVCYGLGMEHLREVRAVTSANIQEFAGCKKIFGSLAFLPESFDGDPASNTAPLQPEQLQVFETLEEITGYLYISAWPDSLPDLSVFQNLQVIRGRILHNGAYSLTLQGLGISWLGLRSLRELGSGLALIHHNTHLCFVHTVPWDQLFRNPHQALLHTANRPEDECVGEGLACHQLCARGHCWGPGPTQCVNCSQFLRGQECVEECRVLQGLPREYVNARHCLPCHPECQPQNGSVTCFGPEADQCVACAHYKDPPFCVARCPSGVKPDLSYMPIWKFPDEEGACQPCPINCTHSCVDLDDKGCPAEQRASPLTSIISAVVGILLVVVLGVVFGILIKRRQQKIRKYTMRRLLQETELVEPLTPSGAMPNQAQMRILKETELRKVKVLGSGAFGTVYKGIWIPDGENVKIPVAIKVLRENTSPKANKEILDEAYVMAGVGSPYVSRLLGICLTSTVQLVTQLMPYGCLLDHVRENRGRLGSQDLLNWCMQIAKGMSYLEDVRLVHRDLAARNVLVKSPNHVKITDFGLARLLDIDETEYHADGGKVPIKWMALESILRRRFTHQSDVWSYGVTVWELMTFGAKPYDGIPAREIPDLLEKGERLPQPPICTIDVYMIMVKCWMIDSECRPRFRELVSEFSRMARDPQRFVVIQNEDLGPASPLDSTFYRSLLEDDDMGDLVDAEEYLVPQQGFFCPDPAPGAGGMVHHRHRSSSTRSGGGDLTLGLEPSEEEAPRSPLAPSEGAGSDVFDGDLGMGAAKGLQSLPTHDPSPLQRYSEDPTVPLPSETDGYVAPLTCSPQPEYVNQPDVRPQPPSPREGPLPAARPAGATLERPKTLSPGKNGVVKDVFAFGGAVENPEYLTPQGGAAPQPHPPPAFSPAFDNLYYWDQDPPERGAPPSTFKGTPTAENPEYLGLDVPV

[3] = SK-BR-3 cell growth inhibitors, pilot screen, 24 h, human (AID 572;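 active = viability at or below 10% of carrier control in both of two separate runs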;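 note: compound exposure lasted between 18 and 24 h rather than exactly 24 h; 100% = carrier-treated control wells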); conditions: SK-BR-3 viability, CellTiter-Glo luminescence, at 10 µM, stronger effect = lower value
[4] = HUVEC growth inhibition – cell-based, human, primary screen (AID 575;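 active = viability at or below 30% in both replicate assays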;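 note: 100% = median of untreated cell wells with 0.1% DMSO on each plate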); conditions: HUVEC proliferation, CellTiter-Glo luminescence, 72 h; at 10 µM; stronger effect = lower value
[5] = growth inhibitors of H69AR lung tumor, primary screen, human, duplicate replicates (AID 580); conditions: H69AR lung tumor cells viability, ATP luminescence, 72 h; at 10 µM; stronger effect = lower value;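 note: 100% = mean luminescence of untreated wells and 0% = no signal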
[6] = reversal of MRP1-mediated doxorubicin resistance, pilot screen, H69AR cells, doxorubicin co-treatment (AID 601;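 active = viability loss from added drug above about 55%, and viability with drug at most 40%, in both replicates, limit read from the data, passing the limit was not always enough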); conditions: CellTiter-Glo, 72 h, at 10 µM; for differential viability (reversal): stronger effect = higher value
[7] = 384-well plate pilot, post-Golgi transport modulator project, inhibition of yeast transport mutant growth (AID 636; in the data active = inhibition above about 31%); conditions: absorbance 615 nm, about 18 h, stronger effect = higher value
[8] = growth suppression of yeast trafficking mutant, preliminary HTS, modulators of trafficking downstream of Golgi apparatus project, 1536-format plate, OD 615 nm (AID 637; in the data active = inhibition above about 30%); conditions: yeast transport mutant growth, absorbance 615 nm, 18 h; stronger effect = higher value
[9] = OD615 S. cerevisiae growth inhibition, permissive medium, pilot counter-assay, permissive growth control for S. cerevisiae lifespan shortening project (AID 705;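 active = growth inhibition above 25% in both replicates, a cutoff set 3 SD above the mean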); conditions: OD615, 24 h, at 10 µM, stronger effect = higher value
[10] = Restrictive medium S. cerevisiae growth inhibition, OD615, pilot screen of yeast lifespan reduction project, restrictive growth control (AID 706;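 active = growth inhibition above a set limit, 3 SD over mean compound inhibition, in both replicates, cut at about 43% in these data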;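 note: modified DeaD lifespan yeast strain shifted to restrictive glucose medium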); conditions: OD615, 48 h, at 10 µM, stronger effect = higher value
[11] = viability gain of MRP-1-high H69AR cells under doxorubicin, pilot screen, MRP-1 activator project, CellTiter-Glo, duplicate (AID 807;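 active = viability increase at or above a cutoff of the median across tested compounds plus 3 SD, cut at about 8.5% in these data, passing the limit was not always enough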;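 note: compound pretreatment 18-22 h then 72 h combined with doxorubicin; 0% = doxorubicin alone and 100% = vehicle without doxorubicin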); conditions: H69AR viability with doxorubicin, CellTiter-Glo luminescence; at 10 µM; stronger effect = higher value
[12] = growth suppression of beta-catenin knockout HCT116, pilot screen, human colon tumor cells (AID 823;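 active = cell viability at or below a set limit in both duplicate runs, the limit being the all-compound median minus 4 SD, cut at about 23% in these data, passing the limit was not always enough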;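 note: 0% = wells killed by 20 µM Hyamine and 100% = untreated DMSO cell wells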); conditions: CellTiter-Glo, 60 h, at 10 µM, stronger effect = lower value
[13] = growth suppression of PTEN-deleted HCT116, pilot screen, cell-based, HCT116 clonal line, CellTiter-Glo (AID 824;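 active = viability at or below 27.92% in each of two runs, the all-compound median minus 4 SD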;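 note: 0% = 20 µM Hyamine control and 100% = vehicle cell control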); conditions: 60 h, at 10 µM, stronger effect = lower value
[14] = inhibitors of the yeast RAM network, pilot screen, dse1pr::URA3 reporter, 5-FOA selection (AID 869;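 active = inhibition over a set limit, the all-compound mean plus 3 SD, in both replicate runs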;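 note: 0% = DMSO wells with no growth and 100% = 10 µM 1-NA-PP1 with full growth; RAM network block rescues cells from 5-FOA so hits raise OD615 growth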); conditions: S. cerevisiae dse1pr::URA3 5-FOA growth, OD615, 2 d; at 10 µM; stronger effect = higher value; strain carries analog-sensitive mutant Cbk1 kinase
[15] = RAM signaling pathway blockade in yeast – S. cerevisiae, Pdr1DBD-CYC8 efflux-inhibited sensitized strain, primary screen (AID 1298;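 active = RAM network inhibition above 8.4% in each of two replicates, 3 SD over the compound average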;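 note: 0% = DMSO untreated cells without growth and 100% = 10 µM 1-NA-PP1 full growth; higher means more yeast growth rescued from 5-FOA killing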); conditions: S. cerevisiae cbk1-as DSE1-URA3 strain, 5-FOA growth OD615, 2 d; at 50 µM; stronger effect = higher value
[16] = H69AR cells + 2 uM doxorubicin, measured here: viability with 2 uM doxorubicin, stronger effect = lower value
[17] = H69AR cells, compound alone cytotoxicity

Compound	viability [1] [%]	Her2 level [2]	viability [3]	viability [4]	viability [5]	differential viability (reversal) ([6]; H69AR cells + 2 uM doxorubicin)	viability [6, 16] [%]	viability [6, 17] [%]	inhibition [7]	inhibition [8]	growth inhibition [9]	growth inhibition [10]	viability increase [11]	viability [12]	viability [13]	inhibition [14]	RAM network inhibition [15]
O=C(CS(=O)(=O)Cc1ccccc1)Nc1nc2ccccc2s1	104	85% (inactive)	104% (inactive)	89.2% (inactive)	92.1% (inactive)	-3.83% (inactive)	95.9	92.1	-0.13% (inactive)	0.32% (inactive)	-13.1% (inactive)	-17.7% (inactive)	-0.52% (inactive)	101% (inactive)	97.1% (inactive)	4.3% (inactive)	7.64% (inactive)
Cn1c(=O)c2c(nc(CN3CCN(Cc4ccccc4)CC3)n2Cc2cccc(Cl)c2)n(C)c1=O	93.5	81.5% (inactive)	93.5% (inactive)	69.9% (inactive)	57.7% (inactive)	36.9% (inactive)	20.9	57.7	-6.67% (inactive)	5.5% (inactive)	3.47% (inactive)	-0.975% (inactive)	-2.86% (inactive)	60.8% (inactive)	58.7% (inactive)	1% (inactive)	4.53% (inactive)
CCN1CCCC1CNC(=O)c1cc2c(=O)n(C)c3ccccc3c2n1C (stereo not drawn)	87	86.5% (inactive)	87% (inactive)	74.7% (inactive)	87.8% (inactive)	7.05% (inactive)	80.8	87.8	-0.4% (inactive)	15.9% (inactive)	-1.93% (inactive)	-3.33% (inactive)	-5.23% (inactive)	67.5% (inactive)	66.2% (inactive)	1.1% (inactive)	2% (inactive)
COc1ccc(C2C(C(=O)N3CCC(C)CC3)c3ccccc3C(=O)N2C)cc1 (stereo not drawn)	109	112% (inactive)	109% (inactive)	108% (inactive)	94.9% (inactive)	-1.18% (inactive)	96.1	94.9	1.23% (inactive)	9.84% (inactive)	-17% (inactive)	-12% (inactive)	-2.5% (inactive)	83.3% (inactive)	82.9% (inactive)	2.41% (inactive)	7.41% (inactive)
CCOc1ccc(NC2c3ccccc3C(=O)N2Cc2ccco2)cc1 (stereo not drawn)	83.5	96.5% (inactive)	83.5% (inactive)	98.7% (inactive)	96.2% (inactive)	-2.58% (inactive)	98.8	96.2	5% (inactive)	7.83% (inactive)	3.67% (inactive)	6.9% (inactive)	-0.75% (inactive)	92.6% (inactive)	85.4% (inactive)	1.4% (inactive)	5.57% (inactive)
COc1ccc(S(=O)(=O)Cc2ccc(C(=O)NCCc3ccc(S(N)(=O)=O)cc3)o2)cc1	94.5	114% (inactive)	94.5% (inactive)	91.6% (inactive)	91.7% (inactive)	12.1% (inactive)	79.6	91.7	-4.13% (inactive)	-2.67% (inactive)	-0.09% (inactive)	-4.47% (inactive)	0.71% (inactive)	102% (inactive)	99.1% (inactive)	0.71% (inactive)	0.1% (inactive)
CCc1cccc(NC(=O)CCc2nc(-c3cccs3)no2)c1	108	107% (inactive)	108% (inactive)	95.4% (inactive)	101% (inactive)	15.6% (inactive)	85.1	101	-3.47% (inactive)	-0.98% (inactive)	-1.88% (inactive)	-1.74% (inactive)	-1.34% (inactive)	95.6% (inactive)	97.6% (inactive)	0.515% (inactive)	-1.4% (inactive)
Cn1c(=O)[nH]c(=O)c2c1nc(N1CCCCC1)n2CCSc1ncccn1	101	89.5% (inactive)	101% (inactive)	102% (inactive)	88.8% (inactive)	-3.65% (inactive)	92.5	88.8	-3.2% (inactive)	0.83% (inactive)	1.54% (inactive)	-4.51% (inactive)	1.1% (inactive)	101% (inactive)	103% (inactive)	2.44% (inactive)	-0.42% (inactive)
O=C(Cn1c(=O)[nH]c2ccsc2c1=O)NC1CCCCCC1	110	97% (inactive)	110% (inactive)	111% (inactive)	94.3% (inactive)	-2.65% (inactive)	97	94.3	-7.16% (inactive)	2.17% (inactive)	-6.35% (inactive)	-17.4% (inactive)	1.49% (inactive)	106% (inactive)	99.2% (inactive)	0.875% (inactive)	0.72% (inactive)

— PubChem BioAssay
